# Assay results taken from PubChem BioAssay (EPA / NIEHS).
# Calls of active or inactive are those of the source. Rule for the calls: active = hit-call score of the fitted dose curve at least 0.9, where 1 is the maximum; inactive = score below 0.9.
# Assays:
# [1] = BSK_3C_SRB: Viability Assessment in the BioMAP Diversity Plus: 3C Assay (AID 2283023); conditions: primary human endothelial cells (HUVEC);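 note: fitted both ways against DMSO so a hit may be signal rise or drop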
# In short: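 Human umbilical vein endothelial cells in the 3C system, treated 24 h. Total protein measured by 0.1% sulforhodamine B staining after 10% TCA fixation, read at 560 nm; bidirectional fit versus DMSO.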
# [2] = read-out: Matrix Metallopeptidase 1 (MMP1), MMP1 (gene 4312); experiment: BSK_BE3C_MMP1: BioMAP Diversity Plus: BE3C Assay for Matrix Metallopeptidase 1 (MMP1) Biomarker Activity (AID 2283024); conditions: primary human bronchial epithelial cells; actives raise or lower the signal
# In short: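 ELISA measurement of MMP-1 after 24 h compound exposure of primary human bronchial epithelial cells. Changes in either direction fitted relative to DMSO; parallel SRB staining checked overt cytotoxicity.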
# [3] = BSK_3C_Vis: BioMAP Diversity Plus: 3C Assay for Morphology Visualization (AID 2283025); conditions: primary human endothelial cells (HUVEC);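 note: fitted both ways so gain or loss versus DMSO counts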;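 for AC50: light microscopy image of cell morphology used as background control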
# In short: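 Light-microscopy visualization of HUVEC cultures at 24 h post-treatment, with DMSO as baseline for bidirectional fitting.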
# [4] = read-out: Pselectin, SELP (gene 6403); experiment: BSK_4H_Pselectin: BioMAP Diversity Plus: 4H Assay for Pselectin Biomarker Activity (AID 2283026); conditions: primary human endothelial cells (HUVEC); actives raise or lower the signal
# In short: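 ELISA of surface P-selectin on HUVEC, 24 h after dosing, with parallel SRB staining (0.1% after 10% TCA fixation, 560 nm) for overt cytotoxicity. Activity fitted in both directions relative to DMSO.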
# [5] = BSK_4H_SRB: Viability Assessment in the BioMAP Diversity Plus: 4H Assay (AID 2283027); conditions: primary human endothelial cells (HUVEC);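 note: cells exposed to compound for 24 h before staining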;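 for AC50: curves fitted both ways versus DMSO so AC50 may be loss or gain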
# In short: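 Cytotoxicity readout: sulforhodamine B (0.1%) staining of total protein after 10% TCA fixation, measured at 560 nm in human umbilical vein endothelium at 24 h. DMSO set the baseline; fitting was bidirectional.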
# [6] = BSK_BE3C_SRB: Viability Assessment in the BioMAP Diversity Plus: BE3C Assay (AID 2283028); conditions: primary human bronchial epithelial cells;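 for AC50: fitted both ways so AC50 may mark signal gain or loss versus DMSO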
# In short: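 Human bronchial epithelial primary cells in confluent culture, 24 h after chemical dosing; total protein by 0.1% SRB staining after 10% TCA fixation, read at 560 nm. Bidirectional fitting versus DMSO baseline.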
# [7] = read-out: Thrombomodulin, THBD (gene 7056); experiment: BSK_3C_Thrombomodulin: BioMAP Diversity Plus: 3C Assay for Thrombomodulin Biomarker Activity (AID 2283029); conditions: primary human endothelial cells (HUVEC); actives raise or lower the signal
# In short: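 ELISA measurement of thrombomodulin on HUVEC surface 24 h after chemical dosing; activity fitted in both directions relative to DMSO vehicle.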
# [8] = read-out: Urokinase-type plasminogen activator receptor (uPAR), PLAUR (gene 5329); experiment: BSK_4H_uPAR: BioMAP Diversity Plus: 4H Assay for Urokinase-type plasminogen activator receptor (uPAR) Biomarker Activity (AID 2283030); conditions: primary human endothelial cells (HUVEC); actives raise or lower the signal
# In short: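 Human umbilical vein endothelial cells in the 4H system, 24 h after chemical dosing. Cell-surface uPAR measured by ELISA, fitted in both directions versus DMSO; cytotoxicity checked by SRB total protein in parallel cultures.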
# [9] = read-out: Vascular endothelial growth factor receptor 2 (Homo sapiens) (UniProt P35968); experiment: BSK_4H_VEGFRII: BioMAP Diversity Plus: 4H Assay for Vascular endothelial growth factor receptor 2 (VEGFR2) Biomarker Activity (AID 2283031); conditions: primary human endothelial cells (HUVEC); actives raise or lower the signal;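 for AC50: cell-surface VEGFR2 protein level quantified by ELISA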
# In short: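 Primary human umbilical vein endothelial cells (4H system), 24 h exposure; cell-surface VEGFR2 measured by ELISA. Bidirectional fitting versus DMSO; cytotoxicity checked in parallel by SRB total-protein staining.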
# [10] = read-out: Human Leukocyte Antigen - DR isotype (HLADR), HLA-DRA (gene 3122); experiment: BSK_BE3C_HLADR: BioMAP Diversity Plus: BE3C Assay for Human Leukocyte Antigen - DR isotype (HLADR) Biomarker Activity (AID 2283032); conditions: primary human bronchial epithelial cells; actives raise or lower the signal
# In short: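 Cell-surface HLA-DR ELISA readout at 24 h after dosing in the BE3C primary human lung bronchial epithelial system; gain or loss of signal against DMSO, with parallel sulforhodamine B staining of total protein for overt cytotoxicity.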
# [11] = read-out: Vascular cell adhesion molecule 1 (VCAM1), VCAM1 (gene 7412); experiment: BSK_4H_VCAM1: BioMAP Diversity Plus: 4H Assay for Vascular cell adhesion molecule 1 (VCAM1) Biomarker Activity (AID 2283033); conditions: primary human endothelial cells (HUVEC); actives raise or lower the signal;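 for outcome: cell-surface VCAM-1 protein measured by ELISA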
# In short: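 VCAM-1 ELISA read 24 h after chemical dosing of HUVEC in the BioMAP 4H system, with gain or loss of signal fitted relative to DMSO. Parallel SRB staining (560 nm) checked overt cytotoxicity.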
# [12] = read-out: Interferon-gamma inducible Protein 10 (IP10), CXCL10 (gene 3627); experiment: BSK_BE3C_IP10: BioMAP Diversity Plus: BE3C Assay for Interferon-gamma inducible Protein 10 (IP10) Biomarker Activity (AID 2283034); conditions: primary human bronchial epithelial cells; actives raise or lower the signal
# In short: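 IP-10 quantified by ELISA in human primary bronchial epithelial cell cultures at 24 hours post-dosing. Gain or loss of signal fitted relative to DMSO; parallel SRB staining assessed overt cytotoxicity.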
# [13] = read-out: Monokine induced gamma interferon (MIG), CXCL9 (gene 4283); experiment: BSK_BE3C_MIG: BioMAP Diversity Plus: BE3C Assay for Monokine induced gamma interferon (MIG) Biomarker Activity (AID 2283035); conditions: primary human bronchial epithelial cells; actives raise or lower the signal
# In short: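 hu bronchial epithelial 1° cells, 24 h cpd; MIG by ELISA; bidirectional fit, DMSO = baseline.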
# [14] = read-out: Transforming growth factor beta 1 (TGFb1), TGFB1 (gene 7040); experiment: BSK_BE3C_TGFb1: BioMAP Diversity Plus: BE3C Assay for Transforming growth factor beta 1 (TGFb1) Biomarker Activity (AID 2283036;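 for outcome: TGF-b1 protein level measured by ELISA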); conditions: primary human bronchial epithelial cells; actives raise or lower the signal
# In short: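 ELISA readout of TGF-b1 from human lung bronchial epithelial primary cells, taken 24 h post-treatment. Gain or loss of signal fitted relative to DMSO baseline, with parallel SRB staining for overt cytotoxicity.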
# [15] = read-out: Plasminogen activator inhibitor-1 (PAI1), SERPINE1 (gene 5054); experiment: BSK_BE3C_PAI1: BioMAP Diversity Plus: BE3C Assay for Plasminogen activator inhibitor-1 (PAI1) Biomarker Activity (AID 2283037); conditions: primary human bronchial epithelial cells; actives raise or lower the signal
# In short: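 PAI-1 was measured by ELISA in human primary bronchial epithelial cultures 24 h after chemical dosing, with cytotoxicity checked by SRB total-protein staining in parallel cultures. Activity was fitted in both directions relative to DMSO.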
# [16] = read-out: urokinase plasminogen activator (uPA), PLAU (gene 5328); experiment: BSK_BE3C_uPA: BioMAP Diversity Plus: BE3C Assay for urokinase plasminogen activator (uPA) Biomarker Activity (AID 2283038); conditions: primary human bronchial epithelial cells; actives raise or lower the signal;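 for outcome: uPA protein level quantified by ELISA in cell cultures; uPA read one day after compound addition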
# In short: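 Primary human bronchial epithelial cells, uPA measured by ELISA 24 h after dosing. Bidirectional change relative to DMSO; cytotoxicity checked in parallel cultures by sulforhodamine B total-protein staining.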
# [17] = read-out: Urokinase-type plasminogen activator receptor (uPAR), PLAUR (gene 5329); experiment: BSK_BE3C_uPAR: BioMAP Diversity Plus: BE3C Assay for Urokinase-type plasminogen activator receptor (uPAR) Biomarker Activity (AID 2283039); conditions: primary human bronchial epithelial cells; actives raise or lower the signal;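 for outcome: cells exposed to compound for one day before measurement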
# In short: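 uPAR levels were measured by ELISA after 24 h compound treatment of primary human bronchial epithelial cells, fitted in both directions relative to DMSO. Parallel SRB staining served as the cytotoxicity read-out.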
# [18] = read-out: Interleukin-6 (IL6), IL6 (gene 3569); experiment: BSK_CASM3C_IL6: BioMAP Diversity Plus: CASM3C Assay for Interleukin-6 (IL6) Biomarker Activity for (AID 2283040); conditions: primary human coronary artery smooth muscle cells; actives raise or lower the signal
# [19] = read-out: Tissue plasminogen activator (tPA), PLAT (gene 5327); experiment: BSK_BE3C_tPA: BioMAP Diversity Plus: BE3C Assay for Tissue plasminogen activator (tPA) Biomarker Activity (AID 2283041); conditions: primary human bronchial epithelial cells; actives raise or lower the signal;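 for outcome: tPA level quantified by ELISA one day after compound addition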
# In short: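 tPA measured by ELISA 24 h after dosing human primary bronchial epithelial cells (BE3C system). Changes in either direction were fitted against DMSO. Parallel cultures were stained with SRB to flag overt cytotoxicity.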
# [20] = read-out: Interleukin-8 (IL8), CXCL8 (gene 3576); experiment: BSK_CASM3C_IL8: BioMAP Diversity Plus: CASM3C Assay for Interleukin-8 (IL8) Biomarker Activity (AID 2283042); conditions: primary human coronary artery smooth muscle cells; actives raise or lower the signal;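 note: IL-8 protein level quantified by ELISA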
smiles,measurement,setting,value
Cn1c(=O)c2c(ncn2C)n(C)c1=O,outcome,[1],inactive
same,outcome,[2],inactive
same,outcome,[3],inactive
same,outcome,[4],inactive
same,outcome,[5],inactive
same,outcome,[6],inactive
same,outcome,[7],inactive
same,outcome,[8],inactive
same,outcome,[9],inactive
same,outcome,[10],inactive
same,outcome,[11],inactive
same,outcome,[12],inactive
same,outcome,[13],inactive
same,outcome,[14],inactive
same,outcome,[15],inactive
same,outcome,[16],inactive
same,outcome,[17],inactive
same,outcome,[18],inactive
same,outcome,[19],inactive
same,outcome,[20],inactive
COCCOCCOCCOC,outcome,[2],inactive
same,outcome,[3],inactive
same,outcome,[4],inactive
same,outcome,[5],inactive
same,outcome,[6],inactive
same,outcome,[7],inactive
same,outcome,[8],inactive
same,outcome,[9],inactive
same,outcome,[10],inactive
same,outcome,[11],inactive
same,outcome,[12],inactive
same,outcome,[13],inactive
same,outcome,[14],inactive
same,outcome,[15],inactive
same,outcome,[16],inactive
same,outcome,[17],inactive
same,outcome,[18],inactive
same,outcome,[19],inactive
same,outcome,[20],inactive
CCOc1cccc(-n2cc(C(=O)N3CCN(c4cc(C(=O)O)c5ccccc5c4)CC3)nc2-c2ccc(C)cc2)c1,AC50,[1],16.8 µM (active)
same,AC50,[2],33.4 µM (active)
same,AC50,[3],38 µM (active)
same,AC50,[4],26.2 µM (active)
same,AC50,[5],13.7 µM (active)
same,AC50,[6],31.3 µM (active)
same,outcome,[7],inactive
same,AC50,[8],12.7 µM (active)
same,AC50,[9],18.2 µM (active)
same,AC50,[10],24.5 µM (active)
same,AC50,[11],29.9 µM (active)
same,AC50,[12],15 µM (active)
same,AC50,[13],32.6 µM (active)
same,AC50,[14],27.4 µM (active)
same,AC50,[15],19.2 µM (active)
same,AC50,[16],16.8 µM (active)
same,AC50,[17],15.7 µM (active)
same,AC50,[18],30.3 µM (active)
same,AC50,[19],9.89 µM (active)
same,outcome,[20],inactive
CCN(C(=O)c1cc(C)cc(OC[C@H](C)Nc2ccncc2)c1)C(C)C,outcome,[1],inactive
same,outcome,[2],inactive
same,outcome,[3],inactive
same,outcome,[4],inactive
same,outcome,[5],inactive
same,outcome,[6],inactive
same,outcome,[7],inactive
same,outcome,[8],inactive
same,outcome,[9],inactive
same,outcome,[10],inactive
same,outcome,[11],inactive
same,outcome,[12],inactive
same,outcome,[13],inactive
same,outcome,[14],inactive
same,outcome,[15],inactive
same,outcome,[16],inactive
same,outcome,[17],inactive
same,outcome,[18],inactive
same,outcome,[19],inactive
same,outcome,[20],inactive
CC(C)CC(C)(O)C#CC(C)(O)CC(C)C (stereo not drawn),outcome,[1],inactive
same,outcome,[2],inactive
same,outcome,[3],inactive
same,outcome,[4],inactive
same,outcome,[5],inactive
same,outcome,[6],inactive
same,outcome,[7],inactive
same,outcome,[8],inactive
same,outcome,[10],inactive
same,outcome,[11],inactive
same,outcome,[12],inactive
same,outcome,[13],inactive
same,outcome,[14],inactive
same,outcome,[15],inactive
same,outcome,[16],inactive
same,outcome,[17],inactive
same,outcome,[18],inactive
same,outcome,[19],inactive
same,outcome,[20],inactive
Cc1[nH]cnc1C[C@H]1CCc2c(C)c3ccccc3n2C1=O,AC50,[1],26 µM (active)
same,outcome,[2],inactive
same,AC50,[3],18.4 µM (active)
same,AC50,[4],21.4 µM (active)
same,AC50,[5],24 µM (active)
same,outcome,[6],inactive
same,outcome,[7],inactive
same,AC50,[8],22.5 µM (active)
same,outcome,[9],inactive
same,outcome,[10],inactive
same,AC50,[11],28.9 µM (active)
same,outcome,[12],inactive
same,outcome,[13],inactive
same,outcome,[14],inactive
same,outcome,[15],inactive
same,outcome,[16],inactive
same,AC50,[17],24.1 µM (active)
same,outcome,[18],inactive
same,outcome,[19],inactive
same,outcome,[20],inactive
